The record followed here is PubChem BioAssay (Tox21).

Values joined by “and” are separate entries in the source; they are usually repeats but may differ in a detail not shown here. Equal entries are not always repeated. Results filed as inconclusive are left out. Where a call stands in place of a potency, no number is given. Active and inactive are the calls of the source. Calls follow the shape of the dose curve; as a rule, active = well fitted cell-killing curve with a large enough effect in the repeat runs; inconclusive = weak or mixed curves, or effect the other way; inactive = no such curve, though single readings can be large or run the other way.
Potency is read from the fitted curve at half-maximal effect.

This assay in a line: qHTS assay to identify small molecule antagonists of the peroxisome proliferator-activated receptor gamma (PPARg) signaling pathway - cell viability counter screen (AID 743194). Also: nearly all actives have a fitted effect of over 55% in size. Particulars: PPARg-bla HEK293H viability, CellTiter-Glo luminescence, 17 h, co-treated with 50 nM rosiglitazone; series mostly up to 62.6 µM. The source says:
U.S. Tox21 Program National Center for Advancing Translational Sciences [NCATS] NIH Chemical Genomics Center [NCGC] U.S. Environmental Protection Agency [EPA] National Institutes of Environmental Health Sciences [NIEHS] National Toxicology Program [NTP] U.S. Food and Drug Administration [FDA] Tox21 Assay Overview: The peroxisome proliferator-activated receptors (PPARs) are lipid-activated transcription factors of the nuclear receptor superfamily with three distinct subtypes namely PPAR alpha, PPAR delta (also called PPAR beta) and PPAR gamma (PPARg). All these subtypes heterodimerize with Retinoid X receptor (RXR) and these heterodimers regulate transcription of various genes. PPAR-gamma receptor (glitazone receptor) is involved in the regulation of glucose and lipid metabolism. To identify the compounds that activate PPAR-gamma signaling, GeneBLAzer PPAR gamma UAS-bla HEK293H cell line (Invitrogen, Carlsbad, CA, USA) containing a beta-lactamase reporter gene under the control of an Upstream Activator Sequence (UAS) was used to screen the Tox21 compound library. The cytotoxicity of the Tox21 compound library against the PPARg-bla cell line was tested in parallel by measuring the cell viability using CellTiter-Glo assay in the same wells.
Tox21 Assay Protocol Summary: PPARg-bla cells were dispensed at 3000 cells/5uL/well in 1536-well black wall/clear bottom plates using a Multidrop Combi (Thermo Fisher Scientific, Waltham, MA) dispenser. After the assay plates were incubated at 37 C and 5% CO2 for 5 h, 23 nL of compounds dissolved in DMSO, positive controls or DMSO only was transferred to the assay plate by a Pintool station (Kalypsys, San Diego, CA), followed by addition of 1ul Rosiglitazone (50 nM, final concentration in the wells). The assay plates were incubated at 37 C for 17 h, and then 1 uL of LiveBLAzerTM B/G FRET substrate was added using a Bioraptr Flying Reagent Dispenser (FRD) workstation (Beckman Coulter, Indianapolis, IN, USA). The assay plates were incubated at room temperature for 1 h and fluorescence intensity was measured by an Envision plate reader (PerkinElmer, Shelton, CT). For cell viability readout that measures cytotoxicity, 4 ul/well of CellTiter-Glo reagent was added into the assay plates using a Flying Reagent Dispenser. After 30 min incubation at room temperature, the luminescence intensity in the plates was measured using a ViewLux plate reader (PerkinElmer).
(In general: In qHTS, concentration-response curves come from the screen itself.)
For `CSc1cnc(C)cn1`, the Potency result was “inactive”.
Then `O=C(Nc1ccc(Oc2ccc(Cl)cc2)c(Cl)c1)c1cc(I)cc(I)c1O`, with 5.31 µM (active); and `C/C=C1/C(=O)C[C@H]2[C@@H]3CCC4=CC(=O)CC[C@]4(C)[C@H]3CC[C@]12C`, with “inactive”; and `CC(C)CCCCCCCCCCCCCCC(=O)O`, with “inactive”.
With `O=C1CCCc2c1cc1ccc3cccc4ccc2c1c34`, the Potency entry is “inactive”.
Then `O=[N+]([O-])c1cc([N+](=O)[O-])c2ccc(S(=O)(=O)O)cc2c1O`, with “inactive”; and `Cc1cc(O)c(C(C)(C)C)cc1Sc1cc(C(C)(C)C)c(O)cc1C`, with 10.9 µM (active); and `Cc1cc(=O)oc2cc(N(C)C)ccc12`, with “inactive”.
With `NNc1nc(-c2ccccc2)cs1`, the Potency result is “inactive”.
For `O=C(O)c1c(Cl)cccc1Cl` the value was “inactive”; for `CCCC/C=C/CCCCO`, “inactive”; for `O=C(c1ccc(O)cc1O)c1ccc(O)cc1O`, “inactive”.
Turning to `CCCCN(CCCC)C(=O)N(CCCC)CCCC`, the Potency result was “inactive”.
Then `COc1cc(-c2nc(NC(=O)c3cc4cc(C)cc(C)c4n3CC(=O)O)sc2CCC2CCCCC2)c(OC)cc1Cl`, with 8.96 µM (active); and `O=C(Nc1cccc(C(F)(F)F)c1)c1cc(Br)cc(Br)c1O`, with 0.389 µM (active); and `Cc1onc(-c2ccccc2Cl)c1C(=O)N[C@@H]1C(=O)N2[C@@H]1SC(C)(C)[C@@H]2C(=O)O`, with “inactive”.
With `C[C@H](CCC(=O)O)[C@H]1CC[C@H]2[C@@H]3CC[C@@H]4C[C@H](O)CC[C@]4(C)[C@H]3CC[C@]12C`, the Potency was 21.8 µM (active) and 49 µM (active).
As to `CC/C(=C(\c1ccc(O)cc1)c1ccc(OCCN(C)C)cc1)c1ccccc1`, the Potency was 17.4 µM (active).
Then `Nc1c2ccccc2nc2ccccc12`, with “inactive”; and `O=C(Oc1cccc2cccnc12)c1ccccc1`, with “inactive”.
Then `CCCCCCCCCCCC[N+](C)(C)CCCCCCCCCCCC`, with 27.5 µM (active); and `CN(C)[C@@H]1C(=O)C(C(N)=O)=C(O)[C@@]2(O)C(=O)C3=C(O)c4c(O)cccc4C[C@H]3C[C@@H]12`, with “inactive”.
In the case of `O=C(O)c1cc(O)c2c(c1)C(=O)c1cccc(O)c1C2=O`, the Potency result was “inactive”.
Then `N=C1N=C(N)c2ccccc21`, with “inactive”; and `O=c1[nH]cnc2nc[nH]c12`, with “inactive”.
Consider `CCc1cc(Cc2cc(CC)cc(C(C)(C)C)c2O)c(O)c(C(C)(C)C)c1`, for which the Potency was 6.92 µM (active).
As to `CCCCN1C(=O)[C@@H]([C@H](O)C2CCCCC2)NC(=O)C12CCN(Cc1ccc(Oc3ccc(C(=O)O)cc3)cc1)CC2`, the Potency result is “inactive”.
`CCCCCCCC(=O)[O-].CCCCCCCC(=O)[O-].[Zn+2]`: the Potency entry was “inactive”.
Then `Cc1oc(-c2ccccc2)nc1CCC(=O)c1ccc(CC2SC(=O)NC2=O)cc1` (stereo not given), with “inactive”; and `Cc1ccc(-n2nc(C(C)(C)C)cc2NC(=O)Nc2ccc(OCCN3CCOCC3)c3ccccc23)cc1`, with “inactive”.
On to `N#CC1(c2ccc(F)cc2)CCC(=O)CC1`, for which the Potency entry is “inactive”.
For `CCCC(=O)OC[C@@H](OC(=O)CCC)[C@@H](OC(=O)CCC)[C@H](Cn1c2nc(=O)[nH]c(=O)c-2nc2cc(C)c(C)cc21)OC(=O)CCC` the value was “inactive”; for `CCCC1O[C@@H]2C[C@H]3[C@@H]4CCC5=CC(=O)C=C[C@]5(C)[C@H]4[C@@H](O)C[C@]3(C)[C@]2(C(=O)CO)O1` (stereo not given in full), “inactive”; for `CCC1=C[C@@H]2CN(C1)Cc1c([nH]c3ccccc13)[C@@](C(=O)OC)(c1cc3c(cc1OC)N(C)[C@H]1[C@@](O)(C(=O)OC)[C@H](OC(C)=O)[C@]4(CC)C=CCN5CC[C@]31[C@@H]54)C2`, “inactive”.
Regarding `c1ccc(CSCc2ccccc2)cc1`, the Potency entry is “inactive”.
Then `Cc1c(C)c2c(c(C)c1O)CCC(C)(COc1ccc(CC3SC(=O)NC3=O)cc1)O2` (stereo not given), with “inactive”; and `O=C(NO)C1(NS(=O)(=O)c2ccc(Oc3ccc(F)cc3)cc2)CCOCC1`, with “inactive”; and `Cc1cccc2c1cc1ccc3cccc4ccc2c1c34`, with “inactive”.
Take `CCCCN(CCCC)c1ccc(C(=O)c2ccccc2C(=O)O)c(O)c1`: the Potency is 44.1 µM (active).
For `[O-][n+]1ccccc1SSc1cccc[n+]1[O-]` the value was “inactive”.
